Laboratory results from paper PMC11006913.

Each sequence was assayed against NKX3-2 (Homo sapiens, UniProt P78367 192-278, P234S) (assay: PBM; 200 nM protein, PBS). Conditions: dsDNA, one strand shown.
NKX3-2, sequence (P78367 192-278 P234S): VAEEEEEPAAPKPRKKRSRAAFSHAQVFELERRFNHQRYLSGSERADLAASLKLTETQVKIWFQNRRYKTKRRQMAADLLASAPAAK

Which binding signal does the source give for ATCCCGCC here?
The binding signal was 10.7 upbm affinity estimate (log intensity, higher = more binding, comparable within an allelic series).

With CCGCTCAG as the sequence, how does the binding signal read?
Its binding signal is 10.6 upbm affinity estimate (log intensity, higher = more binding, comparable within an allelic series).

With AGGCATGG as the sequence, how does the binding signal read?
The binding signal was 10.6 upbm affinity estimate (log intensity, higher = more binding, comparable within an allelic series).

With CGTTAACG as the sequence, how does the binding signal read?
Its binding signal is 10.4 upbm affinity estimate (log intensity, higher = more binding, comparable within an allelic series).

Which binding signal does the source give for CAAGTGCG here?
Its binding signal is 12.2 upbm affinity estimate (log intensity, higher = more binding, comparable within an allelic series).

The sequences below were run against CRX (Homo sapiens, UniProt O43186 26-111, R41L) (assay: PBM; 200 nM protein, PBS). Conditions: dsDNA, one strand shown.
CRX, sequence (O43186 26-111 R41L): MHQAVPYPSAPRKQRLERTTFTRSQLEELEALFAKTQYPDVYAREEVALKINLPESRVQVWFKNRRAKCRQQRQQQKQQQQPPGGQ

GTCTTAAC was tested. Which binding signal did it give?
The binding signal was 10.3 upbm affinity estimate (log intensity, higher = more binding, comparable within an allelic series).

Which binding signal does the source give for ATCTTAAG here?
The binding signal was 10.8 upbm affinity estimate (log intensity, higher = more binding, comparable within an allelic series).

CTAATGCC was tested. Which binding signal did it give?
Its binding signal is 10.1 upbm affinity estimate (log intensity, higher = more binding, comparable within an allelic series).

With GCTTAAGA as the sequence, how does the binding signal read?
Its binding signal is 11.1 upbm affinity estimate (log intensity, higher = more binding, comparable within an allelic series).

How did the binding signal turn out when AGTATTAA was run?
The binding signal was 11 upbm affinity estimate (log intensity, higher = more binding, comparable within an allelic series).

Which binding signal does the source give for GTATTAGA here?
The binding signal was 10.7 upbm affinity estimate (log intensity, higher = more binding, comparable within an allelic series).

For CGCATTAG, which binding signal is on record?
Its binding signal is 10.4 upbm affinity estimate (log intensity, higher = more binding, comparable within an allelic series).

AGTATTAG was tested. Which binding signal did it give?
Its binding signal is 10.8 upbm affinity estimate (log intensity, higher = more binding, comparable within an allelic series).

How did the binding signal turn out when ACTAATAC was run?
Its binding signal is 10.7 upbm affinity estimate (log intensity, higher = more binding, comparable within an allelic series).

ATTAAGAC was tested. Which binding signal did it give?
The binding signal was 11 upbm affinity estimate (log intensity, higher = more binding, comparable within an allelic series).

Which binding signal does the source give for CGTCTTAA here?
Its binding signal is 10.7 upbm affinity estimate (log intensity, higher = more binding, comparable within an allelic series).

For AGGCTTAG, which binding signal is on record?
Its binding signal is 11.6 upbm affinity estimate (log intensity, higher = more binding, comparable within an allelic series).

How did the binding signal turn out when ACTAAGCT was run?
The binding signal was 11.4 upbm affinity estimate (log intensity, higher = more binding, comparable within an allelic series).

For ACGCTTAA, which binding signal is on record?
The binding signal was 10.3 upbm affinity estimate (log intensity, higher = more binding, comparable within an allelic series).

AGCTTAAG was tested. Which binding signal did it give?
The binding signal was 11.6 upbm affinity estimate (log intensity, higher = more binding, comparable within an allelic series).

For GCATTAGC, which binding signal is on record?
The binding signal was 10.5 upbm affinity estimate (log intensity, higher = more binding, comparable within an allelic series).

With CCTAATAC as the sequence, how does the binding signal read?
Its binding signal is 10.6 upbm affinity estimate (log intensity, higher = more binding, comparable within an allelic series).

With CAGATTAC as the sequence, how does the binding signal read?
Its binding signal is 12.3 upbm affinity estimate (log intensity, higher = more binding, comparable within an allelic series).

Which binding signal does the source give for CTTAAGAC here?
Its binding signal is 10.7 upbm affinity estimate (log intensity, higher = more binding, comparable within an allelic series).

With TAAGACGA as the sequence, how does the binding signal read?
Its binding signal is 10.2 upbm affinity estimate (log intensity, higher = more binding, comparable within an allelic series).

With AGCATTAA as the sequence, how does the binding signal read?
The binding signal was 10.9 upbm affinity estimate (log intensity, higher = more binding, comparable within an allelic series).

Which binding signal does the source give for ATAATCTA here?
The binding signal was 12.4 upbm affinity estimate (log intensity, higher = more binding, comparable within an allelic series).

Which binding signal does the source give for CTTAATGC here?
Its binding signal is 11 upbm affinity estimate (log intensity, higher = more binding, comparable within an allelic series).

For CTAATACC, which binding signal is on record?
Its binding signal is 11.2 upbm affinity estimate (log intensity, higher = more binding, comparable within an allelic series).

With ACTAAGAC as the sequence, how does the binding signal read?
Its binding signal is 10.1 upbm affinity estimate (log intensity, higher = more binding, comparable within an allelic series).

With CCTAAGCC as the sequence, how does the binding signal read?
The binding signal was 11.2 upbm affinity estimate (log intensity, higher = more binding, comparable within an allelic series).

With ATAAGCCG as the sequence, how does the binding signal read?
The binding signal was 12.3 upbm affinity estimate (log intensity, higher = more binding, comparable within an allelic series).

CTAAGCTC was tested. Which binding signal did it give?
The binding signal was 11.1 upbm affinity estimate (log intensity, higher = more binding, comparable within an allelic series).

Which binding signal does the source give for GCTAAGAC here?
The binding signal was 10.2 upbm affinity estimate (log intensity, higher = more binding, comparable within an allelic series).

For CTAAGCCA, which binding signal is on record?
The binding signal was 10.7 upbm affinity estimate (log intensity, higher = more binding, comparable within an allelic series).

With CTTTATCC as the sequence, how does the binding signal read?
Its binding signal is 10.7 upbm affinity estimate (log intensity, higher = more binding, comparable within an allelic series).

CCGCTTAA was tested. Which binding signal did it give?
Its binding signal is 10.9 upbm affinity estimate (log intensity, higher = more binding, comparable within an allelic series).

For CTTAATAC, which binding signal is on record?
The binding signal was 11.3 upbm affinity estimate (log intensity, higher = more binding, comparable within an allelic series).

GAGATTAC was tested. Which binding signal did it give?
The binding signal was 12.3 upbm affinity estimate (log intensity, higher = more binding, comparable within an allelic series).

For ATTAAGCG, which binding signal is on record?
The binding signal was 10.8 upbm affinity estimate (log intensity, higher = more binding, comparable within an allelic series).
